D2 ag-1 – HTS Assay for Allosteric Agonists of the Human D2 Dopamine Receptor: Primary Screen for Agonists | D(2) dopamine receptor (Homo sapiens), P14416 | HEK293 T-REx D2 cells, calcium flux agonist mode | activation, % at 2 µM | 340,000 tested, 0.53% active | AID 485358, 2010;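 active means activation over 3 SD above normal in the single-dose calcium agonist read, cut at about 30% in these data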; further: 0% is about no effect
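Agonism is scored from calcium flux in a force-coupled, inducible HEK293 cell line expressing D2, read kinetically for 180 s after compound addition against dopamine controls.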
D2 PAM-1 – HTS Assay for Positive Allosteric Modulators of the Human D2 Dopamine Receptor: Primary Screen for Potentiators; D(2) dopamine receptor (Homo sapiens), P14416; HEK293 T-REx D2, calcium flux, EC20 dopamine potentiation; AID 485347, 2010; 340,000 tested, 0.34% active; potentiation, % at 10 µM;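 active means potentiation over 3 SD above the plate norm, cut at about 30% in these data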; further: 0% is about no effect
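Tetracycline-induced Hek293 Trex D2 cells, force-coupled to calcium, loaded with no-wash calcium dye. Compound added with 180 s kinetic read for agonism, then EC20 dopamine and a further 180 s read for potentiation.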
Anesthetic bind – qHTS Assay for Identification of Novel General Anesthetics; Ferritin light chain (Equus caballus), P02791; 350,000 tested, 0.074% active; Potency, µM (series often up to 77.5 µM), for inactives: top-dose activity change, negative = displacement, hits mostly inhibitors; AID 485281, 2010; apoferritin/1-aminoanthracene competitive binding, fluorescence; further: potency means the concentration at half of the fitted maximal effect; on the % scale 0 is the no-effect control and ±100 the full control effect; nearly all actives have a fitted effect of over 20% in size
Target sequence (P02791 2-175 limits assumed): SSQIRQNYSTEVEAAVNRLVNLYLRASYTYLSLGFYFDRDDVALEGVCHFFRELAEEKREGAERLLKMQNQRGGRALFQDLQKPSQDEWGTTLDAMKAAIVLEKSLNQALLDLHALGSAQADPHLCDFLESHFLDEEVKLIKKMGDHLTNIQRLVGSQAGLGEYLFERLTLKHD
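Steps: apoferritin (10 uM) was premixed with half-saturated 1-AMA in PBS, compounds were pin-transferred, plates stood 10 min at room temperature, fluorescence was read at 380/535 nm, and curves were fitted with a Hill equation.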
D2 ag-2 – Beta-Arrestin HTS for Positive Allosteric Modulators of the Human D2 Dopamine Receptor: Agonists; D(2) dopamine receptor (Homo sapiens), P14416; activation, % (concentration not given with the values); 360,000 tested, 0.084% active; DiscoveRx PathHunter D2 beta-arrestin, luminescence, 90 min; 100% = 57 uM dopamine signal; in the data active means activation above about 40%; inconclusive means between about 15% and that limit
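DiscoveRx PathHunter D2 beta-arrestin cells (2,100/well) attached overnight, then compound-stimulated 90 min at 37 C in HBSS/10 mM HEPES/0.1% Tween-20 buffer; beta-galactosidase complementation read by luminescence after 1 h at ambient temperature. Dopamine 57 uM final (EC100) as control.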
D2 PAM-2 – Beta-Arrestin HTS for Positive Allosteric Modulators of the Human D2 Dopamine Receptor: Potentiators; D(2) dopamine receptor (Homo sapiens), P14416; DiscoveRx D2 beta-arrestin cells, luminescence, 90 min; 100% = 57 uM dopamine signal; potentiation, % (no concentration beside the values); 360,000 tested, 0.23% active; AID 624464, 2012; in the data active means potentiation above about 50%; inconclusive means mostly about 30% to 49%
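PathHunter beta-arrestin assay in DiscoveRx D2 cells. Compounds were added with an EC20 of dopamine (50 nM final) for 90 min at 37 deg C. Luminescence was read 1 h after detection reagent, with 57 uM dopamine as the EC100 control.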
D2 antag – HTS Assay for Allosteric Antagonists of the Human D2 Dopamine Receptor: Primary Screen for Antagonists | HEK293 TREx D2 cells, calcium flux, dopamine EC80 | inhibition, % at 10 µM | 340,000 tested, 2% active; in the data active means inhibition above about 30%; inactive means below that, where a call was filed; further: 0% is about no effect
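Dopamine at EC80 is the agonist stimulus; test compounds precede it by 180 s. Calcium flux read kinetically in a force-coupled, inducible HEK293 T-REx D2 cell line.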
D3 ag – qHTS of D3 Dopamine Receptor Agonist: D3 Dopamine Receptor B-arrestin Agonist Confirmatory Assay | 2,300 tested, 4% active | shares compounds with D2 ag-1 | AID 720506, 2013 | DiscoveRx D3 beta-arrestin cells, luminescence, 90 min | Potency, µM (titrated, usually from 76.9 µM), for inactives: at the top dose activation, most hits filed as activators;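 further: potency means the concentration at half of the fitted maximal effect; 100% = dopamine control response; nearly all actives have a fitted effect of over 70% in size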
Target sequence (P35462 whole entry, looked up): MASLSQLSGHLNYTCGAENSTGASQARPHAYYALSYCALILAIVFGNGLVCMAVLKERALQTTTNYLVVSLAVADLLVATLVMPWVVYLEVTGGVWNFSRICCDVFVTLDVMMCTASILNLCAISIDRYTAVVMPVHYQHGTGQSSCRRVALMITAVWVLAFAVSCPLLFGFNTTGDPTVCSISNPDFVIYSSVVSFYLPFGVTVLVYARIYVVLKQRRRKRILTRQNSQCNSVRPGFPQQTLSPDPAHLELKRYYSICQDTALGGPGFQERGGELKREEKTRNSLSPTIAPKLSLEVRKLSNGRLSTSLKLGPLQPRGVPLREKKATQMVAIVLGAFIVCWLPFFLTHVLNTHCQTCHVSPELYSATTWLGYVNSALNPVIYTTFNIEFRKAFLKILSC
D2 ag-3 – qHTS of D3 Dopamine Receptor Agonist: D2 Dopamine Receptor B-arrestin Agonist Counterscreen; Potency, µM (top dose mostly 76.9 µM), inactives show at the highest dose activation, most hits filed as activators; AID 720507, 2013; shares compounds with D2 ag-1; DiscoveRx PathHunter D2 beta-arrestin, luminescence, 90 min; response scale: percent relative to full dopamine signal; 2,300 tested, 5.9% active; further: potency means the concentration at half of the fitted maximal effect; % of control where 0% means no effect; nearly all actives have a fitted effect of over 70% in size
The depositor's hits bear a star; ? = inconclusive; / = no result given. Compounds with a hit are over-represented: about 2.5% of the library has one in this group of screens. Unless noted, the call rests on the fitted dose curve; in most records, active means well fitted curve in the direction sought with a large enough effect; inconclusive means small, poorly fitted or top-dose-only effect, or another doubt; inactive means no such curve, though single readings can be large; an effect the other way counts as inactive or inconclusive.

SMILES | D2 ag-1 | D2 PAM-1 | Anesthetic bind | D2 ag-2 | D2 PAM-2 | D2 antag | D3 ag | D2 ag-3
COc1ccc(N(CC(=O)Nc2cccc(C(=O)O)c2)S(=O)(=O)c2c(C)noc2C)cc1 | -0.2 | 1.2 | -5.9% | -1.5 | -0.5 | 13.0 | / | /
CCOc1ccc(N/C(N)=N/c2nc(C)cc(C)n2)cc1 | / | / | -10.8% | 1.8 | 29.6 | / | 2.1% | ?
CCCCN1/C(=C/c2ccc3ccccc3[n+]2CC)Sc2ccccc21 | 13.7 | -3.9 | ? | 1.6 | -4.9 | 16.1 | / | /
CC1(c2ccc3noc(-c4ccc(Cl)cc4)c3c2)OCCO1 | 0.6 | 10.3 | -9.8% | ? | 18.3 | -5.2 | / | /
O=C(/C=C/c1cccs1)NC1CCCC1 | -0.3 | 20.1 | -7.1% | -2.8 | -7.7 | 4.9 | / | /
COc1ccc(Br)cc1CN1CCN(C(=O)c2ccco2)CC1 | / | / | -1.3% | 0.5 | -14.8 | / | -8.4% | -1.1%
Cc1ccccc1NC(=O)COc1coc(CN2CCN(c3ccccc3)CC2)cc1=O | 54.6* | -15.4 | / | ? | 6.4 | 8.9 | 14.3% | 28.9%
O=C(c1ccccc1)N1N=C(C(F)(F)F)CC1(O)c1ccc(F)cc1 (stereo unspecified) | -0.4 | 8.4 | -2.6% | -3.4 | -4.0 | -26.8 | -11.6% | -0.7%
O=C(N/C=C/n1cnc2cc(C(F)(F)F)ccc21)c1ccc(F)cc1 | / | / | / | -1.0 | -7.0 | / | / | /
CCN(CC)C1=CC2=CC(=C(C#N)C#N)CCC2CC1 (stereo unspecified) | 208.7* | -16.5 | -10.0% | 2.7 | -1.6 | 75.6* | -6.9% | 17.3%
CN(CC(=O)NNC(=O)CNC(=O)c1ccccc1F)S(=O)(=O)c1ccc(Cl)cc1 | 3.9 | -0.1 | / | 4.7 | 1.7 | -13.7 | / | /
CCCn1cc(SCC(=O)NC2CCCC2)c2ccccc21 | -1.0 | 1.2 | -12.8% | -7.8 | -14.1 | -15.7 | -17.7% | -1.0%
COc1ccc(Cc2nnc(NC(=O)C(C)C)s2)cc1 | 0.6 | -5.3 | -0.9% | -6.3 | -2.4 | 3.1 | / | /
COc1ccc(COC(=O)C2CCN(S(=O)(=O)c3cccs3)CC2)cc1 | 0.5 | 3.4 | / | 2.0 | -3.0 | 19.2 | / | /
O=S(=O)(NCCc1cccs1)c1ccc(Br)cc1 | 0.5 | -14.1 | -10.5% | 10.1 | -1.3 | -5.9 | / | /
COc1ccc(Nc2nc(C(=O)N3CCc4cc(OC)c(OC)cc4C3)cs2)cc1 | -2.2 | -0.9 | -9.2% | 10.1 | 4.1 | 21.9 | / | /
C[C@H]1CN([C@@H](C)CO)C(=O)c2cc(-c3cccc(C#N)c3)cnc2O[C@H]1CN(C)C(=O)c1ccccn1 | / | / | / | -6.9 | -2.8 | / | / | /
O=C(c1cc(-c2ccccc2)on1)N1CCN(c2ccccc2)CC1 | -0.4 | 3.7 | -4.7% | 5.0 | -7.2 | 4.3 | / | /
O=C(c1cccs1)N1CCN(Cc2cccnc2)CC1 | 60.0* | -6.1 | -3.6% | ? | 13.9 | 58.8* | -0.6% | ?
CCOc1ccc(NC(=O)CC2C(=O)NCCN2C(=O)Nc2ccccc2)cc1 (stereo unspecified) | 3.4 | -15.4 | -11.5% | -0.8 | -7.2 | 12.7 | -3.8% | -4.6%
COc1ccc(NC(=O)COc2coc(CN3CCN(c4ccccc4)CC3)cc2=O)cc1 | 50.2* | -18.2 | / | -2.0 | 0.0 | 27.2 | 11.4% | 28.1%
OCCN1CCSC1=S | / | / | / | -8.1 | -22.5 | / | / | /
C[C@H](NC(=O)c1[nH]cnc1C(=O)N[C@H](C)c1ccccc1)c1ccccc1 | -0.2 | 9.7 | / | -1.2 | -3.0 | 9.1 | -8.5% | -4.9%
CN(C)C(CNC(=O)CCc1nc2cc(Cl)ccc2n(Cc2ccccc2)c1=O)c1ccccc1 (stereo unspecified) | -0.3 | -13.3 | / | -8.3 | -28.2 | 1.6 | / | /
Cc1cc(S(=O)(=O)NCCN2CCOCC2)c(C)s1 | 0.2 | -15.6 | 11.6% | -1.8 | -18.9 | -5.1 | / | /
SMILES | D2 ag-1 | D2 PAM-1 | Anesthetic bind | D2 ag-2 | D2 PAM-2 | D2 antag | D3 ag | D2 ag-3
CC(Sc1nnc(-c2cccnc2)n1N)C(=O)NCCC1=CCCCC1 (stereo unspecified) | 46.9* | -2.3 | / | 3.4 | -6.7 | 11.9 | 13.5% | 23.0%
Cc1cc(OCc2cc(C(=O)N3CCC(Oc4cccnc4)CC3)no2)cc(C)c1Cl | 50.7* | -15.2 | -5.2% | 3.9 | -10.0 | -7.0 | 19.4% | ?
CC(=O)CC(C)(C)Nc1nc2ccc([N+](=O)[O-])cc2o1 | 0.1 | 2.0 | ? | -1.8 | -5.8 | 38.6* | -7.6% | -2.5%
O=C(C1CCN(S(=O)(=O)c2ccc(Cl)c(C(F)(F)F)c2)CC1)N1CCC1 | 0.7 | 1.3 | / | 5.4 | -0.6 | -8.6 | 0.5% | 0.6%
O=C(NCc1cccs1)C1CCCN1C(=O)Nc1ccccc1 (stereo unspecified) | 1.0 | -9.4 | -12.7% | 0.1 | -14.3 | 5.1 | / | /
COC(=O)c1cccc(NC(=O)C2COc3ccccc3O2)c1 (stereo unspecified) | 0.8 | -5.5 | -18.3% | -5.0 | -18.6 | -4.3 | / | /
CCc1cccc(C)c1NC(=O)CSc1nnc(Cc2csc(C)n2)o1 | 0.1 | 1.1 | / | -4.2 | -31.4 | 10.7 | / | /
Cc1cccc(N2CCN(S(=O)(=O)c3ccc4c(c3)NC(=O)CO4)CC2)c1C | 0.0 | 0.9 | -9.8% | -2.9 | -4.0 | 3.1 | / | /
COc1ccccc1N1CCN(C(=O)c2ccco2)CC1 | / | / | 0.7% | 3.4 | 1.7 | / | / | /
Cc1cccc(NC(=O)c2nc[nH]c2C(=O)N(C)Cc2ccccc2)c1 | -0.6 | -20.6 | / | -8.5 | -18.8 | 28.6 | 0.1% | -4.1%
CC(C)(C)OC(=O)C[C@@H]1C/C=C\C[C@@H](CC(=O)N(CCO)Cc2ccccc2)C(=O)N[C@H](C(C)(C)C)COC1=O | / | / | / | -2.0 | -1.2 | / | / | /
